Compounds without any hit were thinned out: in the full panel of roughly 83,000, 20% have a hit.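 Negative percent growth values reflect cell death: -40 means 40% of the cells present at the start died, and -100 means all died.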 The source made the active and inactive calls. Rule for the calls: active = growth percent below 10; inactive = the rest.
Key:
Test in all cases: NCI-60 one-dose screen, 48 h (100 = growth as untreated, 0 = no growth, -100 = all killed)
[1] = system: T-47D breast; settings: 10 µM unless noted
[2] = system: BT-549 breast; settings: 10 µM unless noted
[3] = system: MDA-MB-435 melanoma; settings: 10 µM unless noted
[4] = system: SW-620 colon; settings: 10 µM unless noted
[5] = system: MCF7 breast; settings: 10 µM unless noted
[6] = system: HCT-116 colon; settings: 10 µM unless noted
[7] = system: KM12 colon; settings: 10 µM unless noted
[8] = system: HCC-2998 colon; settings: 10 µM

Measured: growth

Cc1c(Cn2c(C)nc3c(C(=O)O)cc(N4CCOCC4)cc32)cccc1C(F)(F)F
inactive: [1] 69.2% | [2] 70.9% | [3] 106% | [4] 102% | [5] 92.6% | [6] 92.1% | [7] 103%

CNC(=O)c1cc(COc2nnc(Nc3ccc(Cl)cc3)c3ccoc23)ccn1
inactive: [1] 15.2% | [2] 29.8% | [3] 73.2% | [4] 108% | [5] 48.1% | [8] 94.3% | [7] 53.8%

CC(=O)NCC(=O)N1[C@@H]2CC[C@H]1c1ccc(Nc3ncc(C(F)(F)F)c(NC4CCC4)n3)cc12
inactive: [1] 88.4% [2.5 µM] | [2] 36.3% [2.5 µM] | [3] 39.9% [2.5 µM] | [4] 16.3% [2.5 µM] | [5] 25.1% [2.5 µM] | [6] 13.4% [2.5 µM]
active: [7] 3.64% [2.5 µM]

CCOC(=O)c1sc(NC(=O)COc2ccc(/C=C3\Cc4ccc(Cl)cc4C3=O)cc2)nc1C
inactive: [1] 92.9% | [2] 94.5% | [3] 105% | [4] 123% | [5] 96.1% | [6] 92.9% | [7] 112%

Cc1cc(-c2cc(OC(=O)c3ccccc3)ccc2Cl)cc2nnc(Nc3ccc(OCCN4CCCC4)cc3)nc12
active: [3] -70.6% | [5] 3.92%
inactive: [1] 91.8% | [2] 110% | [4] 105% | [8] 109% | [7] 90.5%

CN1[C@@H]2CC[C@H]1/C(=C\c1ccccc1)C1=C2[C@@H](c2ccccc2)C(C#N)=C(N)O1
inactive: [1] 58.6% | [2] 67% | [3] 98.5% | [4] 98.2% | [5] 85.2% | [8] 87.7% | [7] 85.3%

COc1cc(Nc2ncc3c(n2)-c2ccc(Cl)cc2C(c2c(F)cccc2OC)=NC3)ccc1C(=O)O
inactive: [1] 79.6% | [2] 62.8% | [3] 85.9% | [4] 54.7% | [5] 42.5% | [8] 87.5% | [7] 28.3%

O=C1CC(c2cccc(F)c2)c2c(n[nH]c2-c2ccc(Cl)cc2)N1 (centres undefined)
inactive: [1] 55.8% | [2] 92.4% | [3] 99.5% | [4] 114% | [5] 96.5% | [8] 102% | [7] 91.7%

CC(C)CC(=O)Nc1n[nH]c2c1CN(C(=O)C1CCN(C)CC1)C2(C)C
active: [1] -3% | [4] 9.91% | [5] 3.99% | [7] 9.26%
inactive: [2] 33.7% | [3] 12% | [8] 13.1%

CC(C)c1ccc(/C=N/Nc2nc3ccccc3s2)cc1
inactive: [1] 78.2% | [2] 99% | [3] 107% | [4] 102% | [5] 76.2% | [8] 104% | [7] 89%

COc1cc2ncnc(Nc3cccc(Cl)c3F)c2cc1OC(=O)N1CCN(C)C[C@H]1C
inactive: [1] 28.5% | [2] 93.8% | [3] 94.3% | [4] 94.2% | [5] 63.2% | [6] 87.5% | [7] 87.8%

C[C@@H]1COC(Nc2ccc3ncnc(Nc4ccc(OCc5nccs5)c(Cl)c4)c3c2)=N1
inactive: [3] 50.1% | [4] 76.8% | [5] 45.1% | [8] 46.9% | [7] 18.5%
active: [1] -17.5% | [2] 1.81%

CCCCOc1nc2cc(Cl)ccc2cc1/C=C/c1cc(/C=C/c2cc3ccc(Cl)cc3nc2OCCCC)n(-c2ccccc2)n1
inactive: [1] 65.7% | [2] 89.3% | [3] 112% | [4] 105% | [5] 94.5% | [8] 102% | [7] 94.9%

CCc1nc2cc(/C=C/C(=O)NO)ccc2c(=O)n1CCc1ccc(OC)cc1
active: [1] -2.1% | [3] 7.73% | [4] 5.44%
inactive: [2] 55.1% | [5] 10.5% | [8] 48%

C[C@@H](Oc1cc(C(=O)Nc2ccc(C(=O)N3CCN(C)CC3)cc2)nnc1N)c1c(Cl)ccc(F)c1Cl
inactive: [1] 59.4% | [2] 71.7% | [3] 68.8% | [4] 98.1% | [5] 47.1% | [6] 49.4% | [7] 23%

CCN(CC)CCCC(C)Nc1cc(-c2ccc(C(F)(F)F)cc2)c(C#N)c2nc3ccccc3n12 (centres undefined)
inactive: [4] 12.2% | [5] 14.1% | [8] 16.6% | [7] 36.5%
active: [1] -8.16% | [2] -10.7% | [3] -64.8%

CC(CCCC(=O)O)c1ccoc1 (centres undefined)
inactive: [1] 89.6% | [2] 108% | [3] 107% | [4] 110% | [5] 94.1% | [8] 96.7% | [7] 98.7%

CN1CCN(CC(=O)Nc2ccc(-c3nc4ccccc4s3)cc2)CC1
inactive: [1] 54.1% | [2] 80.7% | [3] 25.4% | [4] 102% | [5] 36.8% | [8] 77.3% | [7] 85.6%

COc1cc2c(Oc3ccc(NC(=O)C4(C(=O)Nc5ccc(F)cc5)CC4)cc3F)ccnc2cc1OCCCN1CCOCC1
active: [1] 0.289% | [3] -75.1% | [4] -31.4% | [5] -22.2% | [8] 7.76% | [7] 0.619%
inactive: [2] 17.8%

CC(=O)OC1Oc2ccccc2-c2oc(=O)c(-c3cc4ccc(N(C)C)cc4oc3=O)cc21 (centres undefined)
inactive: [2] 15.9% | [3] 44.5% | [4] 61.7% | [5] 68.5% | [6] 20.7% | [7] 71.8%
active: [1] -4.17%

OCCNC(=S)Nc1ccc(-c2nc(N3C[C@H]4CC[C@@H](C3)O4)c3cccn3n2)cc1
active: [1] -22.5% | [2] -8.04% | [3] 0.28% | [5] 9.19%
inactive: [4] 11.6% | [8] 20.8% | [7] 12%

O=c1nc2c(-c3nc4ccccc4s3)n[nH]n2c2sc3c(c12)CCCC3
inactive: [1] 78.9% | [2] 94.1% | [3] 110% | [4] 100% | [5] 89.1% | [8] 103% | [7] 96.7%

Cn1cc(-c2ncnc3ccc(-c4cnc(Cl)c(NS(C)(=O)=O)c4)cc23)c2ccccc21
active: [1] -23.9% | [2] 4.5% | [3] 7.19% | [5] 7.57%
inactive: [4] 21.3% | [8] 17.7% | [7] 25.3%

[2H]C1([2H])[C@H](C)O[C@H](C)C([2H])([2H])N1c1ccc(NC(=O)c2cccc(-c3ccc(OC(F)(F)F)cc3)c2C)cn1
inactive: [1] 41.7% | [2] 63.9% | [3] 73.4% | [4] 90% | [5] 66.8% | [6] 56.9% | [7] 73.2%

C[C@@H](N)c1ccc(C(=O)Nc2ccnc3[nH]ccc23)cc1
inactive: [1] 61.9% | [2] 13.9% | [3] 80.4% | [4] 20.5% | [5] 42.7% | [6] 14.4% | [7] 30.3%

COc1ccc(Cc2cc(-c3ccccc3C)n[nH]c2=O)cc1
inactive: [1] 94.4% | [2] 132% | [3] 117% | [5] 95.4% | [6] 98% | [8] 110% | [7] 97.9%

CC(=O)c1c(C)c2cnc(Nc3ccc(N4CCNCC4)cn3)nc2n(C2CCCC2)c1=O
inactive: [1] 55.7% | [2] 50.5% | [3] 45.5% | [5] 27.4% | [6] 10.6% | [8] 57.3% | [7] 11.3%

O=C1CC(c2ccc3c(c2)OCO3)c2ncn(-c3ccc(Cl)cc3)c2N1 (centres undefined)
active: [3] -42.8%
inactive: [1] 41.3% | [2] 57.5% | [5] 45.5% | [6] 11.4% | [8] 68.1% | [7] 32.7%

O=C1C=CC2(NN=C(c3ccccc3)N2c2ccccc2)c2cccc(O)c21 (centres undefined)
inactive: [1] 78.8% | [2] 41.1% | [5] 35.4% | [6] 18.1% | [8] 54.2% | [7] 47.3%
active: [3] -92.4%

O=C1NC(=O)[C@@H](c2cn3c4c(cccc24)CCC3)[C@@H]1c1c[nH]c2ccccc12
active: [3] -13.2% | [6] 2.94%
inactive: [1] 24.3% | [2] 16.2% | [5] 19.5% | [8] 18.4%

CCN1/C(=C/C=C/c2n(-c3ccccc3)c3ccc(-c4nc5ccccc5s4)cc3[n+]2CC)N(c2ccccc2)c2ccc(-c3nc4ccccc4s3)cc21
inactive: [5] 11.2% | [6] 10.8% | [7] 10.6%
active: [1] 5.56% | [2] -5.34% | [3] -41.1%

— PubChem BioAssay (NCI)
